Test results from PubChem BioAssay.
For some assays here: Measured potencies and affinities stand elsewhere. Active and inactive are the calls of the source.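 Rule for the calls, unless noted: active = primary screen activator hit with a dose response curve and TRPC4 channel activation at any tested dose; inactive = no activation, no dose response, or not a primary hit.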

Columns and labels:
[1] = test system: TRPC4 beta (transient receptor potential cation channel C4), mouse; test: TRPC4 cation channel opening, retest – cell-based, Fluo4 calcium, HEK293 TRPC4beta/mu-opioid, duplicates, 10 µM, confirmation (AID 2426;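 active = fluorescence ratio normalized to control raised more than 50% in primary screen plus both repeat runs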); settings: Fluo4 calcium fluorescence, at 10 µM; stronger effect = higher value
[2] = test system: transient receptor potential cation channel C4 beta (TRPC4), mouse; test: TRPC4 cation channel opening, second retest – cell-based, second round, Fluo4, HEK293 TRPC4beta/mu-opioid, 1 µM, confirmation (AID 2461;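 active = primary screen active and over 50% activation in each of two duplicate runs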); settings: Fluo4 calcium fluorescence, at 1 µM; stronger effect = higher value
[3] = test system: TRPC4 (transient receptor potential cation channel C4 beta), mouse; test: potentiation of DAMGO EC20 TRPC4 response – cell-based, second round, Fluo-4, HEK293 TRPC4beta/mu-opioid, 1 µM, confirmation (AID 2554;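 active = primary screen hit whose fluorescence ratio, in both repeats, exceeds the weak agonist control mean by 3 SD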); settings: DAMGO EC20, Fluo-4 calcium flux, at 1 µM; stronger effect = higher value
[4] = test system: TRPC4 beta (transient receptor potential cation channel C4), mouse; test: potentiation of DAMGO EC20 TRPC4 response – cell-based, Fluo-4, HEK293 TRPC4beta/mu-opioid, confirmation (AID 2555;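 active = primary screen hit whose calcium fluorescence ratio, in both repeats, exceeds the weak agonist control mean by 3 SD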); settings: DAMGO EC20, Fluo-4 calcium flux, at 10 µM; stronger effect = higher value
[5] = target: Short transient receptor potential channel 4 (Mus musculus) (UniProt Q9QUQ5); test: blockers of DAMGO-evoked TRPC4 calcium flux – cell-based, Fluo4, HEK293 TRPC4beta/mu-opioid, confirmation (AID 2636;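 active = calcium signal cut by more than 3 SD below the full-agonist control yet still positive, in both repeats and the earlier primary screen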); settings: at 10 µM; stronger effect = higher value
[6] = target: Short transient receptor potential channel 4 (Mus musculus) (UniProt Q9QUQ5); test: blockers of DAMGO-evoked TRPC4 calcium flux – cell-based, second round, Fluo4, HEK293 TRPC4beta/mu-opioid, 1 µM, confirmation (AID 2637;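 active = calcium signal ratio cut to more than 3 SD under the fully stimulated control mean yet still positive, in both repeats and the primary screen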;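 for inhibition: percent of integrated ratio relative to wells lacking test compound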); settings: at 1 µM; stronger effect = higher value
[7] = target: Short transient receptor potential channel 4 (Mus musculus) (UniProt Q9QUQ5); test: calcium entry via TRPC4 opening agents – cell-based, HEK293 TRPC4/mu-opioid, Fluo-4 calcium, dose response (AID 434937)
[8] = target: Short transient receptor potential channel 4 (Mus musculus) (UniProt Q9QUQ5); test: potentiation of DAMGO-evoked TRPC4 calcium signal – cell-based, HEK293 TRPC4/mu-opioid, Fluo-4 calcium, EC20 DAMGO, dose response (AID 434941;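 active = earlier screen potentiator hit that boosts the TRPC4 ion channel at some dose, with a dose response; inactive = no potentiation, no dose response, or not a prior hit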;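 note: calcium entry triggered by an EC20 dose of DAMGO at the co-expressed mu-opioid receptor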)
[9] = target: Short transient receptor potential channel 6 (Mus musculus) (UniProt Q61143); test: TRPC6 blockade by TRPC4 inhibitor hits – cell-based, HEK293, membrane potential dye, duplicate, selectivity assay for TRPC4 inhibitor project, confirmation (AID 434948;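 active = active in primary screen and both duplicates, each dropping signal beyond three positive-control SD with fluorescence still positive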); settings: HEK293 TRPC6, membrane potential dye fluorescence, at 10 µM, stimulated with maximal-effect acetylcholine; stronger effect = higher value
[10] = target: Short transient receptor potential channel 6 (Mus musculus) (UniProt Q61143); test: TRPC6 opening by TRPC4 activator hits – cell-based, HEK293, membrane potential dye, duplicate, selectivity assay for TRPC4 activator project, confirmation (AID 434950;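 active = membrane potential signal rise above negative control mean plus 3 SD in both duplicates, also active in the earlier TRPC4 screen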;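 for activation: 0% = buffer only wells and 100% = acetylcholine maximal-effect wells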); settings: HEK293 TRPC6, membrane potential fluorescence, at 10 µM; activation: stronger effect = higher value; outcome: activation
[11] = target: Short transient receptor potential channel 6 (Mus musculus) (UniProt Q61143); test: positive modulators of mouse TRPC6 channel – HEK293 cells, membrane potential dye, duplicate, selectivity assay for TRPC4 potentiator project, confirmation (AID 434952;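 active = compound raising the membrane signal above positive-control mean plus 3 SD in both repeats, and a primary screen hit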); settings: HEK293 TRPC6, membrane potential dye fluorescence, at 10 µM, maximal acetylcholine added after compound; stronger effect = higher value
[12] = target: Short transient receptor potential channel 4 (Mus musculus) (UniProt Q9QUQ5); test: calcium flux activators in TRPC4/5HT1a cells, counter-screen for TRPC4 activator project, cell-based, second counter screen, HEK293 TRPC4/5HT1a, Fluo-4 (AID 434977;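 active = calcium signal rise above buffer-control mean plus 5 SD in both duplicates, and also a hit in the primary screen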); settings: Fluo-4 calcium flux, at 10 µM; stronger effect = higher value
[13] = serotonin-gated TRPC4 signal block – cell-based, second counter screen, HEK293 TRPC4/5HT1a, Fluo-4, counter-screen for TRPC4 inhibitor project, confirmation (AID 434978;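 active = primary screen active whose calcium signal fell more than 3 SD beyond the full-serotonin control mean in both duplicate plates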;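 for outcome: serotonin given first at submaximal then at maximal dose after compound preincubation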); settings: Fluo-4 calcium flux, at 10 µM, serotonin added to trigger calcium flux; stronger effect = higher value
[14] = test system: TRPC4 (mouse), co-expressed with 5HT1a in HEK293; test: enhancement of serotonin-evoked TRPC4 response – cell-based, second counter screen, HEK293 TRPC4/5HT1a, Fluo-4, counter-screen for TRPC4 potentiator project, confirmation (AID 434979;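 active = signal rise over 3 SD above mean of control wells given weak agonist, in both repeats and first screen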); settings: Fluo-4 calcium flux, at 10 µM, serotonin added at its EC20 dose; stronger effect = higher value
[15] = nonspecific calcium rise without TRPC4 – cell-based, HEK293 mu-opioid receptor line, counter-screen for TRPC4 activator project, confirmation (AID 449723;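 active = hit in primary screen, with calcium signal over 5 SD above buffer well mean in both duplicates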;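 note: counter screen cells carry the mu-opioid receptor alone and lack TRPC4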); settings: HEK293 mu-opioid cells, Fluo-4 calcium fluorescence, at 10 µM; stronger effect = higher value
[16] = nonspecific potentiation of DAMGO calcium response – cell-based, HEK293 mu-opioid receptor line, counter-screen for TRPC4 allosteric potentiator project, confirmation (AID 449724;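 active = calcium signal rise more than 3 SD above the low-dose agonist control mean, in both duplicate plates and the primary screen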); settings: HEK293 mu-opioid receptor cells, Fluo-4 calcium flux, at 10 µM, compound added before EC20 DAMGO stimulus; stronger effect = higher value

Short transient receptor potential channel 6 (Mus musculus), sequence (Q61143 whole entry, looked up): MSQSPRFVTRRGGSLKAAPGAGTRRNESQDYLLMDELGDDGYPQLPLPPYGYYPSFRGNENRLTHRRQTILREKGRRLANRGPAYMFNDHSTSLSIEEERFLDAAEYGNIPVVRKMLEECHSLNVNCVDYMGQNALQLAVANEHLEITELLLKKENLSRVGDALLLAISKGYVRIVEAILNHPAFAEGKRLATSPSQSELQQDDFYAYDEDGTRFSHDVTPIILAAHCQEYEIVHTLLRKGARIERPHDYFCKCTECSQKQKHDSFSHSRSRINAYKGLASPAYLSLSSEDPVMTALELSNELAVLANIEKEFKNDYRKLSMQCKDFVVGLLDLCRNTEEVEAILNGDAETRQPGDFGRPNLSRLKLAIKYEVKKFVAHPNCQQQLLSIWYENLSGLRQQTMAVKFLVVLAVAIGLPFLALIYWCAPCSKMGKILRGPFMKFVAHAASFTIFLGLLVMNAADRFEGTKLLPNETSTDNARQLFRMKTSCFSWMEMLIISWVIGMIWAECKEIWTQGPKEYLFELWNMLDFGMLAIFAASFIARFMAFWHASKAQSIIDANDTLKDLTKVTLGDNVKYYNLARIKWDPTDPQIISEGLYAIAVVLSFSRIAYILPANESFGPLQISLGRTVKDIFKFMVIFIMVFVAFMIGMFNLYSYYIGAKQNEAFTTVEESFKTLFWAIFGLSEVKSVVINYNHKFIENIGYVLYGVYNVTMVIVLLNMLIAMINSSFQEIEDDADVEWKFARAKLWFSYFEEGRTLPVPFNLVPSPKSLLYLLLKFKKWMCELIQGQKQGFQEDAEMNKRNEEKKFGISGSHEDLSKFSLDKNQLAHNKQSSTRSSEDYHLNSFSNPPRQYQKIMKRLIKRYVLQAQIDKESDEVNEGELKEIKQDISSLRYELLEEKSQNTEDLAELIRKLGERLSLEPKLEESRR
Short transient receptor potential channel 4 (Mus musculus), sequence (Q9QUQ5 whole entry, looked up): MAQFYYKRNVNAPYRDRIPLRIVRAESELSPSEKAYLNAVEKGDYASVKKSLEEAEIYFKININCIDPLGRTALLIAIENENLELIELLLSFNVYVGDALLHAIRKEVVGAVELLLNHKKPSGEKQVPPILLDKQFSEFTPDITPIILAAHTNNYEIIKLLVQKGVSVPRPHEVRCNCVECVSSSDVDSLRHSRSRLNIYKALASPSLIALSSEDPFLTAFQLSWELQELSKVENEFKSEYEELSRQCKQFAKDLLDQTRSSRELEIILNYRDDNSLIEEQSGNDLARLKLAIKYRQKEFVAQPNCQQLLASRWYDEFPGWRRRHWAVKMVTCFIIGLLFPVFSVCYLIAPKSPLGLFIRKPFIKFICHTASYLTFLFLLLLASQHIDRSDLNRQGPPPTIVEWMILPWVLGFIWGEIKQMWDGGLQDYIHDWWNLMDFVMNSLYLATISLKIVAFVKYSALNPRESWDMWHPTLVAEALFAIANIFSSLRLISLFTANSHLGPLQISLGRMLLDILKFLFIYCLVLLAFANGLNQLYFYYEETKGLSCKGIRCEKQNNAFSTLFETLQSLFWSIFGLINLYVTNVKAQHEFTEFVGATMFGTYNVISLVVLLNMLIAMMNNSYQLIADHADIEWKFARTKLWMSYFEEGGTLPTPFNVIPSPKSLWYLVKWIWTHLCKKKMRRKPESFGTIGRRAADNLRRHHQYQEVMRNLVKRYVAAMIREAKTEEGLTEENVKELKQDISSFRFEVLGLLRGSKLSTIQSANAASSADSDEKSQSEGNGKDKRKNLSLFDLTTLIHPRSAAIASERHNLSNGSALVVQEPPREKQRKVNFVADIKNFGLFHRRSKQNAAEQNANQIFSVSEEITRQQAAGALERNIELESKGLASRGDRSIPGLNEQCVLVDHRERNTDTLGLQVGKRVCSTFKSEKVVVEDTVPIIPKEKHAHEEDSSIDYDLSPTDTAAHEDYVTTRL

CCN(CC)CCn1c2ccccc2c2cnc(N)c(C#N)c21
inactive: outcome [1] | outcome [2] | outcome [3] | outcome [4] | outcome [6] | outcome [7] | outcome [8] | outcome [9] | outcome [10] | outcome [11] | outcome [12] | outcome [14] | outcome [15] | outcome [16]
active: inhibition [5] 82% | inhibition [13] 32.9%

C=C(c1ccc(O)cc1)c1ccc(O)cc1
inactive: outcome [1] | outcome [2] | outcome [3] | outcome [4] | outcome [7] | outcome [8] | outcome [9] | outcome [10] | outcome [11] | outcome [12] | outcome [14] | outcome [15] | outcome [16]
active: inhibition [5] 89% | inhibition [6] 47% | inhibition [13] 29.6%

OCC1(CCc2ccccc2)CCN(Cc2cc(Cl)ccc2O)CC1
inactive: outcome [1] | outcome [2] | outcome [3] | outcome [4] | outcome [6] | outcome [7] | outcome [8] | outcome [9] | outcome [10] | outcome [11] | outcome [12] | outcome [13] | outcome [14] | outcome [15] | outcome [16]
active: inhibition [5] 79%

Cc1ccc(NC(=O)CN2CCc3ccccc3C2)cc1S(=O)(=O)N1CCOCC1
active: inhibition [5] 92% | inhibition [6] 46% | activation [10] 30.5%
inactive: outcome [1] | outcome [2] | outcome [3] | outcome [4] | outcome [7] | outcome [8] | outcome [9] | outcome [11] | outcome [12] | outcome [13] | outcome [14] | outcome [15] | outcome [16]

COc1ccc(OC)c(Nc2cc(C)nc3ccc(C)cc23)c1
inactive: outcome [1] | outcome [2] | outcome [3] | outcome [4] | outcome [6] | outcome [7] | outcome [8] | outcome [10] | outcome [11] | outcome [12] | outcome [13] | outcome [14] | outcome [15] | outcome [16]
active: inhibition [5] 38% | inhibition [9] 41%

OCCNc1nc2ccccc2n1CCN1CCCCC1
inactive: outcome [1] | outcome [2] | outcome [3] | outcome [4] | outcome [6] | outcome [7] | outcome [8] | outcome [9] | outcome [10] | outcome [11] | outcome [12] | outcome [14] | outcome [15] | outcome [16]
active: inhibition [5] 91% | inhibition [13] 22.9%

Cc1ccc2nc(C)cc(Nc3ccc4c(c3)OCCO4)c2c1
active: inhibition [5] 90% | inhibition [9] 50%
inactive: outcome [1] | outcome [2] | outcome [3] | outcome [4] | outcome [6] | outcome [7] | outcome [8] | outcome [10] | outcome [11] | outcome [12] | outcome [13] | outcome [14] | outcome [15] | outcome [16]

COc1nc(N=C(N)N)nc2ccc(C)cc12
inactive: outcome [1] | outcome [2] | outcome [3] | outcome [4] | outcome [6] | outcome [7] | outcome [8] | outcome [10] | outcome [11] | outcome [12] | outcome [14] | outcome [15] | outcome [16]
active: inhibition [5] 96% | inhibition [9] 46.5% | inhibition [13] 21.1%
